We go through nine compounds from PubChem BioAssay (Tox21).

A short description of assay [1]: qHTS assay to identify small molecule agonists of the estrogen receptor alpha (ER-alpha) signaling pathway in the presence of an antagonist - cell viability counter screen (AID 1259386). Also: nearly all actives have a fitted effect of over 30% in size. Also: potency is read from the fitted curve at half-maximal effect. The method, boiled down: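 Read-out: CellTiter-Fluor fluorescence after 1hr reagent incubation, measured in the same wells as the luciferase readout. VM7Luc4E2 cells were exposed to 15 compound concentrations with 10.0nM ICI-182,780 for 22hr at 37C.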

Assay [2] concerns the target Progesterone receptor (Homo sapiens) (UniProt P06401). The assay can be described thus: qHTS assay to identify small molecule agonists of the progesterone receptor (PR) signaling pathway (AID 1346784; calls by dose curve; also: nearly all actives have a fitted effect of over 30% in size; also: potency is read from the fitted curve at half-maximal effect). In outline:
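Compounds were tested for PR agonism in HEK 293T cells bearing a beta-lactamase gene under UAS control. Treatment lasted 16 hr at 37C; signal came from fluorescence of a FRET substrate.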

The nature of assay [3]: qHTS assay to identify small molecule antagonists of the progesterone receptor (PR) signaling pathway - cell viability counter screen (AID 1346798). Also: nearly all actives have a fitted effect of over 50% in size. Also: potency is read from the fitted curve at half-maximal effect. In outline: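 Following a 4 hr attachment, PR-UAS-bla HEK293T cells in charcoal-stripped FBS medium were exposed to compounds with R5020 for 16 hr; CellTiter-Glo was added and luminescence read after 30 min at room temperature.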

Assay [4] is described as follows: qHTS assay to identify small molecule antagonists of the TGF-beta/Smad signaling pathway - cell viability counter screen (AID 1346824). Also: nearly all actives have a fitted effect of over 50% in size. In outline:
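Cytotoxicity counter-screen run in the same wells as the beta-lactamase Smad reporter read: CellTiter-Glo luminescence after 30 min at room temperature. HEK 293T SBE-bla cells had 5 hr compound exposure at 37 C with TGF-beta1 (0.25 ng/mL stock).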

Assay [5] can be described thus: qHTS assay to identify small molecule agonists of the TGF-beta/Smad signaling pathway - cell viability counter screen (AID 1346829). Also: top concentration of the series differs between compounds; nearly all actives have a fitted effect of over 45% in size. In outline: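 Luminescence from CellTiter-Glo, read after a 30 min room-temperature incubation, gives cell viability of SBE-bla HEK 293T cells treated 5 hr with compounds at 37 C.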
Assay [6] can be described thus: qHTS assay to identify small molecule agonists of the TGF-beta/Smad signaling pathway (AID 1346859; active = well fitted activation curve with a large enough effect in the signal ratio in the repeat runs, not every such curve was filed as active; the % refers to the signal ratio; also: series mostly up to about 77 µM). In outline:
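Each well held 4,000 SBE-bla HEK 293T cells incubated overnight before compound addition; 5 hr later the cleavable FRET substrate went on for 2 hr at room temperature, and fluorescence was read at two emissions.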

Assay [7] has as its target Thyrotropin-releasing hormone receptor (Homo sapiens) (UniProt P34981). Briefly: qHTS assay to identify small molecule antagonists of the thyrotropin-releasing hormone receptor (TRHR) signaling pathway (AID 1346877; active = well fitted inhibition curve with a large enough effect in the repeat runs, not every such curve was filed as active; also: series mostly up to about 51 µM). The method, boiled down:
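HEK293/TRHR cells, 18 h, 37 °C; Ca2+ dye 2 h; cpd 5 min RT; TRH 1 nM final; fluorescence read 3 min, 1 s intervals; 15 concs, triplicate.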

The target is the same in assay [8]. The assay can be described thus: qHTS assay to identify small molecule agonists of the thyrotropin-releasing hormone receptor (TRHR) signaling pathway (AID 1346891; calls by dose curve; also: series mostly up to about 58 µM). The method, boiled down:
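Screening of agonists relied on calcium signalling in HEK293 cells expressing human TRHR: dye loading 2 h at 37 °C preceded compound addition and a 3-min fluorescence time course.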

Assay [9] can be described thus: Human pregnane X receptor (PXR) small molecule agonists, qHTS cell viability counter screen (AID 1346977). Also: nearly all actives have a fitted effect of over 50% in size. Also: potency is read from the fitted curve at half-maximal effect. In outline: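 Tox21 qHTS format; PXR-Luc HepG2, 2,000/well, charcoal-stripped FBS 5%. Cpd exposure 24hr. Read: CellTiter-Fluor fluorescence, multiplexed with luciferase.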
The nature of assay [10]: Caspase-3/7 induction in HepG2 cells by small molecules, qHTS assay (AID 1346978). Also: nearly all actives have a fitted effect of over 15% in size. In outline:
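Caspase-3/7 induction was measured by Caspase-Glo 3/7 luminescence (30 min, room temperature) after a 17 hr compound exposure of wild-type HepG2 cells seeded at 2,000 per well and pre-incubated 5 hr.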

A short description of assay [11]: Caspase-3/7 induction in CHO-K1 cells by small molecules, qHTS assay (AID 1346980). Also: nearly all actives have a fitted effect of over 15% in size. The method, boiled down: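 Luminescent Caspase-Glo 3/7 read (30min, room temperature) quantified apoptosis induction. Cells were wild-type CHO-K1, treated with compound for 17hr at 37 C and 5% CO2.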
A short description of assay [12]: Caspase-3/7 induction in HepG2 cells by small molecules, qHTS cell viability counter screen (AID 1346981). Also: nearly all actives have a fitted effect of over 30% in size. Also: potency is read from the fitted curve at half-maximal effect. In outline:
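Fluorescence read-out of live-cell protease activity (CellTiter-Fluor) after 1 hr with reagent. This was measured in the same wells as the caspase-3/7 luminescence, on HepG2 cells exposed to DMSO-dissolved compounds for 16 hr at 37 C.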

Assay [13] deals with Nuclear receptor subfamily 1 group I member 2 (Homo sapiens) (UniProt O75469). The assay can be described thus: Human pregnane X receptor (PXR) small molecule agonists, qHTS assay (AID 1346982). Also: nearly all actives have a fitted effect of over 35% in size. Also: potency is read from the fitted curve at half-maximal effect. The method, boiled down:
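HepG2 PXR-Luc reporter line, 5% charcoal-stripped FBS; 5 hr pre-incubation, compound (DMSO) 24 hr at 37 C/5% CO2; ONE-Glo 30 min RT; luminescence read-out.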

For assay [14], the target named is Cytochrome P450 2D6 (Homo sapiens) (UniProt P10635). Briefly: Cytochrome P450 Family 2 Subfamily D Member 6 (CYP2D6) small molecule antagonists: luciferase reporter qHTS assay (AID 1671196). Also: nearly all actives have a fitted effect of over 50% in size. Also: potency is read from the fitted curve at half-maximal effect. In outline:
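Luminogenic proluciferin substrate, CYP2D6 enzyme; 10 min RT preincubation with compound, NADPH regeneration system added, 1 h RT. Stop/detection reagent, 20 min RT, luminescence read (RLU). Signal proportional to CYP activity.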

In assay [15] the target is Progesterone receptor (Homo sapiens) (UniProt P06401). The assay can be described thus: qHTS assay to identify small molecule antagonists of the progesterone receptor (PR) signaling pathway (AID 1346795; active = well fitted inhibition curve with a large enough effect in the signal ratio in the repeat runs, not every such curve was filed as active; the % refers to the signal ratio; also: potency is read from the fitted curve at half-maximal effect). In outline:
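In HEK293T cells bearing the PR-UAS-bla reporter, compound effects on promegestone-driven (1 nM) beta-lactamase expression are assessed after 16 hr using a fluorescent FRET substrate incubated 2 hr at room temperature.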

The nature of assay [16]: Caspase-3/7 induction in CHO-K1 cells by small molecules, qHTS cell viability counter screen (AID 1346979). Also: nearly all actives have a fitted effect of over 35% in size. Also: potency is read from the fitted curve at half-maximal effect. In outline: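 CellTiter-Fluor viability check, qHTS format: wild-type CHO-K1, 16hr compound treatment, 1hr reagent incubation, fluorescence read.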
For assay [17], the target named is Nuclear receptor subfamily 1 group I member 2 (Homo sapiens) (UniProt O75469). The assay can be described thus: CYP3A4 induction through human pregnane X receptor (PXR) by small molecules, qHTS assay (AID 1346984). Also: nearly all actives have a fitted effect of over 40% in size. The method, boiled down:
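HepG2-derived DPX-2 line carrying PXR plus a CYP3A4-promoter luciferase reporter; cells plated 5 hr, compound-exposed 24 hr at 37C. CYP3A4 activity probed with 3uM (final) Luciferin-IPA for 3hr, then luciferase read after One-Glo.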

The target is the same in assay [18]. The assay can be described thus: Human pregnane X receptor (PXR) activation by small molecules, qHTS assay (AID 1346985). Also: potency is read from the fitted curve at half-maximal effect; nearly all actives have a fitted effect of over 40% in size. In outline:
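DPX-2 cells (HepG2 co-transfected with a PXR response element and a CYP3A4-promoter luciferase construct) were seeded at 2,000 per well, rested 5 hr at 37C, then exposed to DMSO-dissolved compounds for 24 hr. Activation was read as luciferase luminescence.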

Assay [19] is described as follows: qHTS assay to identify small molecule agonists of the progesterone receptor (PR) signaling pathway - cell viability counter screen (AID 1346799; calls by dose curve; also: nearly all actives have a fitted effect of over 45% in size; also: potency is read from the fitted curve at half-maximal effect). The method, boiled down: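 Here, 3,000 PR-UAS-bla HEK293T cells per well were treated with compounds for 16 hr after a 6 hr preincubation at 37C and 5% CO2; cell viability is the CellTiter-Glo luminescence signal.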

Each structure is given as a SMILES string. Unmarked numbers belong to inactive results. Inconclusive results are not listed. Calls of active or inactive are those of the source. Unless noted, calls follow the shape of the dose curve; as a rule, active = well fitted curve in the direction sought with a large enough effect in the repeat runs; inconclusive = weak or mixed curves; inactive = no such curve, though single readings can be large; an effect the other way counts as inactive or inconclusive.

Sequence of Cytochrome P450 2D6 (Homo sapiens) (P10635 whole entry, looked up): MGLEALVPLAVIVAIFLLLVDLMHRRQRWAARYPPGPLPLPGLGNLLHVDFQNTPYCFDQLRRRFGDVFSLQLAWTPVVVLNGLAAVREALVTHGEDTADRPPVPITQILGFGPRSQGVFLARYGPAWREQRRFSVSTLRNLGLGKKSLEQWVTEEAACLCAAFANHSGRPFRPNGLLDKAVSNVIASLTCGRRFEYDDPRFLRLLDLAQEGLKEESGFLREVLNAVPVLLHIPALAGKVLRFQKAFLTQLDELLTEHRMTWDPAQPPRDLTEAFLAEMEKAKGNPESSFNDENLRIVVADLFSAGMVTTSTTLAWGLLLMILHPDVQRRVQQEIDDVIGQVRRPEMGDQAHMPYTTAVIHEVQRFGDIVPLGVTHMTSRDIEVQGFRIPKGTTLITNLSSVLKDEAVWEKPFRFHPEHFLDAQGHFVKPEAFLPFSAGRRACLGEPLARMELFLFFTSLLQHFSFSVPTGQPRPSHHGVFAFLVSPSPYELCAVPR
Sequence of Thyrotropin-releasing hormone receptor (Homo sapiens) (P34981 whole entry, looked up): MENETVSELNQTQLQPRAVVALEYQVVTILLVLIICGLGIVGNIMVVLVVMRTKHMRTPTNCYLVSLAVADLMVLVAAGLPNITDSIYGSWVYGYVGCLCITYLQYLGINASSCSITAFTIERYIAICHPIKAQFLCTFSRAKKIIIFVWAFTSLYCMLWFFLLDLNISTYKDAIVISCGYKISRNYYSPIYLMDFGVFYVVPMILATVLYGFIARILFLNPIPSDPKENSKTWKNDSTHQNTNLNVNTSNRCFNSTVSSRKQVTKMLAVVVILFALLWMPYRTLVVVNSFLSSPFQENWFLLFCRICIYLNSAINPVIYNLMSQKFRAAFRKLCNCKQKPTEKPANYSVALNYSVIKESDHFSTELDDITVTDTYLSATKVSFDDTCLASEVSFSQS
Sequence of Progesterone receptor (Homo sapiens) (P06401 whole entry, looked up): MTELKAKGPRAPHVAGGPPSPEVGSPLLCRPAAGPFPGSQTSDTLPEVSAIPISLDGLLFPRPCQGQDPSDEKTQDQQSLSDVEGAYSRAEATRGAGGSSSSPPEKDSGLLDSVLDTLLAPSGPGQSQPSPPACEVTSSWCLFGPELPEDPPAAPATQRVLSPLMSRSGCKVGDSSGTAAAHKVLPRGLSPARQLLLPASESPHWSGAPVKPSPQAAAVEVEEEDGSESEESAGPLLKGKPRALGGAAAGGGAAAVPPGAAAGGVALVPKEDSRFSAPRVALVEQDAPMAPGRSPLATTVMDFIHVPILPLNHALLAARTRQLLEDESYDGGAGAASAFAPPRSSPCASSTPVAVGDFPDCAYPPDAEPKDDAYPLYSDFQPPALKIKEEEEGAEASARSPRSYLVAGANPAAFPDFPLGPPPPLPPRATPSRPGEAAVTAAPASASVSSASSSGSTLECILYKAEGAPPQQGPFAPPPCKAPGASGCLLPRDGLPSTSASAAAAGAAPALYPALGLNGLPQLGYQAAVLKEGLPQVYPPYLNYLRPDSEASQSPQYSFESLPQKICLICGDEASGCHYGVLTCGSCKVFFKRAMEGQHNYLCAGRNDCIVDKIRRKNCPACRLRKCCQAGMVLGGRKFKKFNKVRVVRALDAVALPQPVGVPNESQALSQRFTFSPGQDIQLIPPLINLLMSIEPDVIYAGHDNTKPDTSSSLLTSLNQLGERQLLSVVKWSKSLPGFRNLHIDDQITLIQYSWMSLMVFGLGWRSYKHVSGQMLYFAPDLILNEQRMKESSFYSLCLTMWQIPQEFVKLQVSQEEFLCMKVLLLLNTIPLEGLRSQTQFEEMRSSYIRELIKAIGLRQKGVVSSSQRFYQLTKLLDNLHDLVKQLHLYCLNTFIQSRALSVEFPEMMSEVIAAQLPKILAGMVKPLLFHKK
Sequence of Nuclear receptor subfamily 1 group I member 2 (Homo sapiens) (O75469 whole entry, looked up): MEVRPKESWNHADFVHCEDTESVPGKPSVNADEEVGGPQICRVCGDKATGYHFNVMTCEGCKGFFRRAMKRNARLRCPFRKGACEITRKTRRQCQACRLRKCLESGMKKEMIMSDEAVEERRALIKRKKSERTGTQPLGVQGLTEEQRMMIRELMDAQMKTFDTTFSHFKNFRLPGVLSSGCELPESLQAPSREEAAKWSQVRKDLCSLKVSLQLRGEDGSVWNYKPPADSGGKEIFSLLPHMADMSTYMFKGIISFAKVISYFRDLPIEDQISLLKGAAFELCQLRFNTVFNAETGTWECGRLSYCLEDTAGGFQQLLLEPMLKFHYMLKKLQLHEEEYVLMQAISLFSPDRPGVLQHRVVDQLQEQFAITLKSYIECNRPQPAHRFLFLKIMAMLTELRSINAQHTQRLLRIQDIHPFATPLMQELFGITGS

For the compound `Cc1ccc(CO)cc1`, the Potency result in [1], in assay [3], in assay [4], in [5], in assay [6] and in [8] was “inactive” in each case. Besides, the Potency entry in assay [9], in assay [10], in assay [11], in assay [12], in assay [13] and in [14] was “inactive” each time. Further, the Potency in [2] is 17.4 µM (active). For the same compound, the compound was called inactive in assay [7].

Consider `CCOc1ccccc1O[C@H](c1ccccc1)[C@H]1CNCCO1`, for which the Potency result in assay [1], in [15], in assay [3], in assay [4], in assay [5] and in assay [6] was “inactive” throughout. The Potency result in assay [10], in assay [16], in assay [11], in [12], in assay [13] and in assay [17] was “inactive” in each case. Moreover, in [18], the Potency was 22.4 µM (active).

With `CCCCN(CCN(CCCC)C(=O)N1CCOCC1)C(=O)N1CCOCC1`, the Potency entry in assay [1], in assay [2], in assay [4], in assay [5], in assay [8] and in [10] was “inactive” in each case. Also, the Potency result in [16], in assay [11], in assay [12] and in assay [14] was “inactive” throughout. Further, the Potency in [19] was 29.8 µM (active). Besides, the result in [7] was inactive.

In the case of `CS(=O)(=O)c1ccc(-c2cn3ccccc3n2)cc1`, the Potency entry in assay [1], in assay [2], in assay [4], in assay [5], in [8] and in assay [9] was “inactive” in each case. Also, the Potency entry in assay [10], in assay [16], in assay [11] and in assay [12] was “inactive” each time. Further, the Potency was 29.8 µM (active) in assay [3] and 27.5 µM (active) in assay [14]. The result in assay [7] was inactive.

As for `C[C@@]12CCC[C@H]1[C@@H]1CC[C@H]3C[C@@H](O)CC[C@]3(C)[C@H]1CC2`, the Potency result in assay [1], in assay [2], in [19], in assay [4], in assay [5] and in assay [8] was “inactive” throughout. Further, the Potency result in assay [10], in assay [12] and in [14] was “inactive” in each case. Besides, the Potency in assay [3] was 26.6 µM (active). The outcome in assay [7] was inactive.

For `O=[N+]([O-])c1cc(C2CCCCC2)c(O)c([N+](=O)[O-])c1`, the Potency is 15.3 µM (active) in [1]; 24.3 µM (active) in assay [15]; 4.31 µM (active) in assay [9]; 7.67 µM (active) in assay [16]; 31.6 µM (active) in assay [14]. In addition, the Potency entry in [4], in assay [5], in [10] and in [11] was “inactive” each time.

As to `CCC(C)COC(=O)CC(C)C` (stereo not drawn), the Potency result in assay [1], in [2], in assay [4], in [5], in assay [6] and in assay [8] was “inactive” in each case. The Potency result in assay [9], in assay [10], in assay [16], in assay [11], in [13] and in [14] was “inactive” each time. For the same compound, the Potency in assay [3] was 9.69 µM (active). Besides, the outcome in assay [7] was inactive.

As to `CC(C)c1nc(CN(C)C(=O)N[C@H](C(=O)N[C@@H](Cc2ccccc2)C[C@H](O)[C@H](Cc2ccccc2)NC(=O)OCc2cncs2)C(C)C)cs1`, the Potency in [1] is 13.3 µM (active); in assay [3], 29.8 µM (active); in [19] it was 26.6 µM (active); in assay [9], 9.44 µM (active); in assay [16], 23.7 µM (active); in assay [12], 21.1 µM (active). The Potency in assay [13] was 5.96 µM (active). For the same compound, the Potency result in [2], in assay [4], in [5], in assay [8], in assay [10] and in assay [11] was “inactive” in each case. For the same compound, in assay [7], the compound was called inactive.

Consider `COc1ccccc1N1CCN(CC(O)COc2cccc3ccccc23)CC1` (stereo not drawn), for which the Potency entry in [1], in [2], in assay [4], in assay [5], in assay [6] and in assay [10] was “inactive” in each case. Besides, the values for the Potency in assay [19] and in assay [14] were 33.5 µM (active) and 1.55 µM (active), respectively.
